This passage reports ETS1 binding intensity results from the supplement of paper PMC10681739.

Over roughly 2,700 sequences, “arbitrary fluorescence units” has its median near 4,100; the highest 2% begin near 54,000. The full list was thinned out, with the highest values kept by preference.

The assay concerns the target T1, ETS1 (UniProt P14921).
T1 sequence: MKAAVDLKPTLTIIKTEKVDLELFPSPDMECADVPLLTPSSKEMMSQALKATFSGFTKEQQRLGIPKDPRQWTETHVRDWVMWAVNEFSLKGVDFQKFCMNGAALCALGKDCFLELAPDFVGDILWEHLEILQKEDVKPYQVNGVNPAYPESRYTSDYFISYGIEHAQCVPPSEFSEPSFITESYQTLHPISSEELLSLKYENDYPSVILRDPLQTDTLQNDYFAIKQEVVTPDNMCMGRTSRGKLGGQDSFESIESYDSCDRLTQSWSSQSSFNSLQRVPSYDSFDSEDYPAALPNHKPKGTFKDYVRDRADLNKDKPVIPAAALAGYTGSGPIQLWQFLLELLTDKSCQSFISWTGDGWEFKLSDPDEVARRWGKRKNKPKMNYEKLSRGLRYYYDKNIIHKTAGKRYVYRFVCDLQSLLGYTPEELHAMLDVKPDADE
Nature of the assay: ETS1 binding intensity (PBM fluorescence) (arbitrary fluorescence units); higher = stronger binding. The settings on record: ETS1 concentration 10 nM. The procedure: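 gcPBM on wild-type 36-bp genomic probes with two neighbouring ETS1 sites (4-24 bp apart). Recombinant human ETS1 (10 nM) was detected with anti-ETS1 antibody fluorescence. Values are medians over 3 replicate spots. The probes sit in constant array flanks that are not printed.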
Regarding GGGTGCTTCCGGGGCAGCGCGCGCCACTTCCGACCT, the ETS1 binding intensity was found to be 33500. Sequence GCGCCACTTCCGGCAGCGAAGTCACTTCCGCGGAGG returned an ETS1 binding intensity of 57600. CCCGGAGTTCCGCGCGGCGCCAGCCCTTCCGCCACG gave an ETS1 binding intensity of 375. Sequence GGCTGGGGCGGATGCCGGGGCTGTTCCGGGCCCTCC had an ETS1 binding intensity of 1230. TGAGCGCCGTGCCTTCCGGGTTCCGCCCTCCTGGGT came in with an ETS1 binding intensity of 1430. In turn, AGAATGAGCTGCAGGAAGGCGGAAGCACTAGCGTGC gave an ETS1 binding intensity of 421.

CGGGACAGGAAGTGTGGACAGGCTCCTTCCTGTTTG gave an ETS1 binding intensity of 15000.

Regarding AGAAACGGAAAGAAAGTGACCCCTCCCTTCCTTTCA, the ETS1 binding intensity is 175. TGGGGTTTCCTGGGGTGTTCTGTCTACATCCTGAGA showed an ETS1 binding intensity of 5150. In turn, CCCAGCGAGAGGTTTCCTCTTCCGGCACCTGACCCC gave an ETS1 binding intensity of 4930. On to TTCCTCTCCTTTCCGCGAGACCTTCCGCGGTTATCC, for which the ETS1 binding intensity was found to be 178. ACAACCTTTAAACTTCCGGTTTCCTCTGTGCGAGGT displayed an ETS1 binding intensity of 56700. For the sequence GGCTTCAGGATGCATTGACAATTAAAGGAAGTCAGA, the ETS1 binding intensity amounted to 275. For the sequence CCGGCACTTCCGGCAGGCCAGGGCACTTCCGGGACC, the ETS1 binding intensity worked out at 58000. GGGGCCACTTCCCGGGGCCAGGCAGGAAGCCCGCCC displayed an ETS1 binding intensity of 3870. As for GAGGCGGGACTTCCTACAGCACTTCCGGCCAGAGCC, the figure is 26500; as for CGCTGAACTTCCCGAGCTCGGGGTGGGATGTGGCCG, 734; as for GCAGAAGGGAGGAAGAAGCAGGCGGAAGCAGCCGGT, 522. In turn, GTCACTTCCGGCAGCCGGAGGCAGCAGAGGAAGCCG displayed an ETS1 binding intensity of 71500. Sequence GAGAGGCAGGAAGAGAGCAGAGCCGGAAGCACAAGG displayed an ETS1 binding intensity of 2630.

CTCTAGGTCTAACATCCCTCGGAAGTTCGTGCAGCG showed an ETS1 binding intensity of 175. In the case of GGCAAAAACCCACATCCTCTTCCGCTGGCTCCACCT, the ETS1 binding intensity was determined as 8480.

The sequence CTCTTGGCAACATCCGGTCACATCCCCTCCGCTATT gave an ETS1 binding intensity of 60900. CAACCGAAAACATCCCGTGCCGGAAGCGCGTCATCG yielded an ETS1 binding intensity of 4780. In turn, TGCAAAGCATCCTGGGTGCCAGGCTTCCTGGGGCTT registered an ETS1 binding intensity of 1890.

In turn, GCAACTTCCGCCCTGAGAAGGGTGGGGCTTCCGTCT displayed an ETS1 binding intensity of 63000.

TGAAGGCTTCCGCCAAGGTGAGGGGCTTCCTCTGGG displayed an ETS1 binding intensity of 9460. The figure for CGCCCCTGGGGCTTCCGCGGCGGAAGCCTAGCGTCC is 824; for CCAAGCTGGTTTCCTCTCCGGTTTCCTCCGGGGTGG it is 3800; for CTGACCTGCTTCCTCATGGTTGTTTCCTGCCTATTG it is 3740.

For TCCACTTCCGGGTCCGGGACACCGCCCGGATCTTGC, the ETS1 binding intensity came out at 64200. GCCACCGCCCCTTCCGGGTCCGGAACGGCTCCAGCT gave an ETS1 binding intensity of 7050. The figure for GACGGACACCCGTTTCCGCTTCCGGGTCACGCTTCT is 20900. Regarding ACGACGCAGCCACTTCCGATTCCGGTCGGAGCACCG, the ETS1 binding intensity amounted to 8910. In turn, GCCTCACTTCCTGTGTTCAAGTGACAGGATGTGACA had an ETS1 binding intensity of 70700. The figure for TTCTTCACAAGCGGATGTCACTTCCTGCCTGTGACA is 17200; for CCTCAGGATGGCATCAGCCTGTGACCACTTCCTGTG it is 2200; for CTATGGTAGGAAACCCAGAAAACAGGAAGTGGCCTC it is 3030. The figure for GGCTCACTTCCGGCCTCAGAGCCGCTTCCGGCGCGC is 71400; for GCGCTTCGGGCCCTTCCGGCTTCCCGGGCCTCCCGG it is 8330. The figure for TGCCACATCCTGTCTTTTTACCTCCTTTCCTGCTTA is 51200; for TGTTATTGGACAACTTCCAGGAAAACATCCTCAAGA it is 273. In turn, CCATTCATTTCCTGCCTCCCCGAGTTCCGGCTGCGG came in with an ETS1 binding intensity of 35800. As for CTCTGTGACTTCCTGGAGACTCACTTCCTAGATGAG, the figure is 11300; as for TGCCCGGCTTCCGGGTGGCTGCGCGGAAGCGCGGTG, 20900; as for GTCACTTCCGGCGCCCGCCTACACGCACTTCCGTTC, 88200. Regarding CGGGGCTCCCGGAAGCCGCCCCTTCCGCCAGCTTGC, the ETS1 binding intensity is 4520. TTCCTCAGGGAAGTTCGGGTGAGAGGAAGTGCCTGC showed an ETS1 binding intensity of 228. In the case of CAAGCGATTCTTCCGCCTCAACTTCCTGAGTAGCTG, the ETS1 binding intensity amounted to 5800. Sequence GTTATGATAACGGAACTACAGTTCCTCCAGGATGGA registered an ETS1 binding intensity of 195. CCGGGAGCTCCGGATGCAGACAGGAAGTGGGCAGGG displayed an ETS1 binding intensity of 9950. The figure for ACGTCACTTCCGGCGCCGGGGCTCACTTCCTGGTGC is 87500. In the case of CGCGCCGGGTGTTTCCGCTACTTCCCTGCGGCGGGG, the ETS1 binding intensity was determined as 7930. Regarding GTCACCACATCCTGAGGCTTCTCATTTCCTTTCTAC, the ETS1 binding intensity came out at 6290. Take CGGGAGCAGCGGAAGTCATTAACATCCGCGGTTGTG: the ETS1 binding intensity came out at 12500. Turning to GGGCGGGACTTCCGGCAAGGCGCGGAAGCGGCGGTA, the ETS1 binding intensity was 46400.

In turn, GCCTTCAATTTCCGTAGGGAACCTTCCTCCCAGTGA returned an ETS1 binding intensity of 6860. The figure for CGCCGCATCCGGTAGCGAGAGTTCAACTTCCTGACT is 56600; for CTTCCCTGGTAACATCCGGCATCCTGGGGCTGCCAA it is 18800; for GGGTCTTCCGGCCCTCTCGAAAATCATTTCCGGCAT it is 22500. GCGTTACTTCCGGCGCGCGGCGGGCGGAAGTCCGGG: the ETS1 binding intensity is 69700. Take TGACAAGAGCCGGAACCGTCACTTCCGGCGGCGCGG: the ETS1 binding intensity was found to be 24700. In turn, GACCGCAGGAAGGGACGCGGCCGCACTTCCGGCGAC returned an ETS1 binding intensity of 8620. On to TGGGGTCTTCCGGTTGGACCCCTGCTTCCGCTGATT, for which the ETS1 binding intensity worked out at 24400.

GAGGTGGGGAGGAAGAGCTGCCGGAAGTAGGCGGTG came in with an ETS1 binding intensity of 5440. The figure for TTCCACTTCCGGTCTTACCCGGCTACTTCCGCTGCT is 147000; for CAATTGAGGAAACAGGACCAAAGACAGGAAATGGCT it is 2860; for GGTCCGGAAACGGGACAGAAGGCCCACCTTCCTCCC it is 8480. In turn, CGTCCACTGGAGGCTTCCTTCCGGCGCCCGCGTGCC yielded an ETS1 binding intensity of 3590. For TGGCGGAGGCGCCGGAAGTTTTCCGGCTTTCTGCTG, the ETS1 binding intensity is 4500. GTCACTTCCGGCCCCGAGTTCGAGCCGCTTCCGGGT: the ETS1 binding intensity is 115000. On to TGCCACCACACCAGGATGCTTCCGTCTTTGAAGGCA, for which the ETS1 binding intensity was determined as 1030. Turning to GCGCTTCCGGGACGCAGGAGGCATCTGCATCCGGGG, the ETS1 binding intensity came out at 29000. Sequence TGCCAAGTTACACTTCCTGTTTCCTCTCTGTGTGCC returned an ETS1 binding intensity of 31700. Regarding ACTTGACATTTCCTGCCTCCTGTTTCCTCATCACTC, the ETS1 binding intensity turned out to be 22500. As for CCACTTCCGGCATGCGCAGGGACGCACCTTCCGGCT, the figure is 109000; as for TAGTTGTCCCTTCCTTAAGCACTTCCTGTTTGATCT, 11900.

The sequence GACAGGAAGGCTACAGGCTGCCTGTGGCTTCCGTGT came in with an ETS1 binding intensity of 386. Turning to CGCCGGAAGTGGTCGCGGGTCGTTCTGCTTCCTGCC, the ETS1 binding intensity came to 18000. In the case of CGGCCCTTCCATTTCCTGCCTTCCTGCCTGCATTTG, the ETS1 binding intensity was determined as 24200.
